According to PubChem BioAssay (NCATS):
Records with an inconclusive call do not appear. Active and inactive are the calls of the source. Unless noted, calls come from the whole dose curve; as a rule, active = well fitted curve in either direction with a large enough effect (not every such curve was filed as active); inconclusive = small, poorly fitted or top-dose-only effect, or another doubt; inactive = flat fitted curve, though single readings scatter.

Experiments:
[1] = target: Lysosomal acid glucosylceramidase (Homo sapiens) (UniProt P04062); assay: Glucocerebrosidase-p2 (AID 348; in the data active = potency below about 10 µM; note: potency is the fitted concentration of half-maximal effect); settings: purified GBA, blue fluorogenic substrate, 40 min
Sequence of Lysosomal acid glucosylceramidase (Homo sapiens) (P04062 whole entry, looked up): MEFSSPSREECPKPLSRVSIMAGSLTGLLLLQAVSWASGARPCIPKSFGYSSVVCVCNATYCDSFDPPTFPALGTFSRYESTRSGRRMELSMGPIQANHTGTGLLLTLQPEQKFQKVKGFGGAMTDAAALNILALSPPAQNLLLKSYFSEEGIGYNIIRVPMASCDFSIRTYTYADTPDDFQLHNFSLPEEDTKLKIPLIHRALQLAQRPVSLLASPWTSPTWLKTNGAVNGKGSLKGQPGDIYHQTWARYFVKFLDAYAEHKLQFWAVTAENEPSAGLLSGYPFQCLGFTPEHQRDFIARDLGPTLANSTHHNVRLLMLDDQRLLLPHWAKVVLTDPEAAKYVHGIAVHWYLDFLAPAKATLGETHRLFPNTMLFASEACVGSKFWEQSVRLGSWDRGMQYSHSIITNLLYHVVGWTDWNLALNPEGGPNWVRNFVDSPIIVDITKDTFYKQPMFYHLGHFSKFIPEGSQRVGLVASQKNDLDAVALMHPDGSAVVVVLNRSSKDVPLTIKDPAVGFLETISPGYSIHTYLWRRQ
Procedure, shortened: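 Compounds titrated from 0.6 nM upwards against 0.2 nM enzyme in pH 5.9 citric acid/KH2PO4, taurocholate, tween-20; blue fluorogenic substrate 80 uM, 40 min room temperature, stopped and read Ex 365/Em 440 for AC50.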

[2] = AP1 Signaling Pathway (AID 357); settings: ME-180 AP-1-bla reporter, EGF-induced, beta-lactamase ratio, 5 h; at 7.69 µM (top of the series) unless noted;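 note: ME-180 reporter cells stimulated with EGF at its EC50 level; % is set by controls: 0 for no effect and ±100 for the full control effect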
Procedure, shortened: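 In this screen, ME-180 cells in Opti-MEM with 0.5% dialyzed FBS received EC50 EGF and compound titrations for 5 h. AP-1 reporter beta-lactamase was detected via CCF4 ratio, giving AC50 for positive and negative modulators.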

[3] = NFAT Signaling Pathway (AID 444); settings: Jurkat NFAT-bla M1, carbachol, beta-lactamase ratio, 5 h; at 7.69 µM (top of the series) unless noted;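 note: carbachol stimulus at about its EC50 of 1 µM final; % is set by controls: 0 for no effect and ±100 for the full control effect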
Procedure, shortened: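 Jurkat cells carrying an NFAT-driven β-lactamase reporter and co-transfected muscarinic M1 receptor were treated with compound plus carbachol (1 uM final, an EC50 level) for 5 h at 37 °C. CCF4 loading followed for 1 h at RT; 460/530 nm ratio gave %activity.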

[4] = Stat Signaling Pathway (AID 446); settings: ME-180 SIE beta-lactamase reporter, IL-6 stimulated, 5 h; at 7.69 µM (top of the series) unless noted;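 note: ME-180 cervical cancer cells given 40 pM IL-6 alongside compound; SIE-controlled beta-lactamase reporter measured as 460/530 nm FRET emission ratio; % is set by controls: 0 for no effect and ±100 for the full control effect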
Procedure, shortened: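 ME-180 SIE-bla cells; overnight plating; cpd + IL-6 40 pM, 5 h, 37 C; LiveBLAzer 2.5 h RT; 460/530 nm emission ratio. Normalized to 300 pM IL-6 and 125 nM JAK inhibitor controls.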

[5] = target: Glucocorticoid receptor (Homo sapiens) (UniProt P04150); assay: GR-EFC Redistribution (AID 451; calls by dose curve; note: potency is the fitted concentration of half-maximal effect); settings: CHO-K1 GR-EFC translocation, beta-gal luminescence, 2 h
Sequence of Glucocorticoid receptor (Homo sapiens) (P04150 whole entry, looked up, the tested form may be a part): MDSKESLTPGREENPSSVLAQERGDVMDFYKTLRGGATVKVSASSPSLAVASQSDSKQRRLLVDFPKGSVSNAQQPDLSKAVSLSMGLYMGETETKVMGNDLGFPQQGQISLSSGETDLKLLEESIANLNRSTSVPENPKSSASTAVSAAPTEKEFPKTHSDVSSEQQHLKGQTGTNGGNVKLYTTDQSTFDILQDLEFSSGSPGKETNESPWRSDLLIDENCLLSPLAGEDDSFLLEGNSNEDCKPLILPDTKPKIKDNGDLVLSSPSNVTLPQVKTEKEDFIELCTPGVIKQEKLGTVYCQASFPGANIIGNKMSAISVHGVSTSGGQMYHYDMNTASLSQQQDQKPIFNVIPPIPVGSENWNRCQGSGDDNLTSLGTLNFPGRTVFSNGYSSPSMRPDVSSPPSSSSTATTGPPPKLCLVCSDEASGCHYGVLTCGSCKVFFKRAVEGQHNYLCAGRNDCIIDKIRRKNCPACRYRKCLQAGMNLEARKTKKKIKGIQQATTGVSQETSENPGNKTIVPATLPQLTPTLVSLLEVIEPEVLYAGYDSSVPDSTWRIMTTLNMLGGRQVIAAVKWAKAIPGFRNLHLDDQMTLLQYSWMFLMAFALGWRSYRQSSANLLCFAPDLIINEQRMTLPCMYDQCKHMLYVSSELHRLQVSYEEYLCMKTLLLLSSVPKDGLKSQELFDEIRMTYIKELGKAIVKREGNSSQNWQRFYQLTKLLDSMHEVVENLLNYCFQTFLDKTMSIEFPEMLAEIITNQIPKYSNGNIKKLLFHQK
Procedure, shortened: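 CHO-K1 cells stably expressing nuclear-localized β-gal enzyme acceptor and GR fused C-terminally to the enzyme donor fragment; ligand-driven nuclear translocation restores β-gal by complementation. Compounds titrated up to 46 uM final, 2 h at 37 °C; luminescence read.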

[6] = target: Mitogen-activated protein kinase 10 (Mus musculus) (UniProt Q61831); assay: JNK3 AlphaScreen Assay (AID 530); settings: JNK3 lysate, c-Jun phosphorylation; series mostly up to 57.1 µM;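 note: kinase came from lysate of stimulated human HepG2 cells; signal reports phosphorylation of biotinylated GST-cJun 1-79 at Ser73 with 10 µM ATP; % is set by controls: 0 for no effect and ±100 for the full control effect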
Procedure, shortened: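 JNK3 came from HepG2 lysates pre-activated with IL-1beta and TNF-alpha and phosphorylated biotinylated GST-cJun (1-79) at 10 uM ATP, pH 7.6, room temperature. Compounds were titrated. AlphaScreen signal used anti-phospho-cJun (Ser73) antibody.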

[7] = target: 3',5'-cyclic-AMP phosphodiesterase 4B (Homo sapiens) (UniProt Q07343); assay: qHTS Assay for Inhibitors of PDE-IV (AID 607; active = well fitted activation curve with a large enough effect in the main read-out, with a control signal flat, not every such curve was filed as active; note: % of control where 0% means no effect); settings: HEK293 ACTOne CNG channel cells, membrane potential fluorescence; series mostly up to 22.9 µM
Sequence of 3',5'-cyclic-AMP phosphodiesterase 4B (Homo sapiens) (Q07343 whole entry, looked up): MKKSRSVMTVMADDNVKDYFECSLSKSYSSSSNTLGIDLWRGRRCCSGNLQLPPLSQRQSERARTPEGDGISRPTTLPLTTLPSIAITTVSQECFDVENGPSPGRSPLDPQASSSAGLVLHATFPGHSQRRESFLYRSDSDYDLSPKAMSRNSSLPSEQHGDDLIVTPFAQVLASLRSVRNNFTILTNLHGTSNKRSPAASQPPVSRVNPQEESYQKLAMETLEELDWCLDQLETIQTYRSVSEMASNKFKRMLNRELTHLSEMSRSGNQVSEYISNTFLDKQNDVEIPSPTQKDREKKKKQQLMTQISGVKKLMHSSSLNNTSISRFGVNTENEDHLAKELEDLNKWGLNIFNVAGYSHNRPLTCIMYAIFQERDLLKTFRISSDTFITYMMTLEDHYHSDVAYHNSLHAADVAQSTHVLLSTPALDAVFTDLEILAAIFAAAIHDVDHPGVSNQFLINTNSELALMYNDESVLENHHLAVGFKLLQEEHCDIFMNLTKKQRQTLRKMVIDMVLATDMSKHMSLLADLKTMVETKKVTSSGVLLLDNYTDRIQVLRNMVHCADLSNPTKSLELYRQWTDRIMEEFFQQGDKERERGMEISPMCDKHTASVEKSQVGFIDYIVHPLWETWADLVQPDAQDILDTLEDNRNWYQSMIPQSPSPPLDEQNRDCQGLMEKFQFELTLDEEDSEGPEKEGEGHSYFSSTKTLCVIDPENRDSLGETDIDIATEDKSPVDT
Procedure, shortened: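 ACTOne HEK293 cells carry a modified cAMP-gated CNG channel and express endogenous PDE4; plated 1000 cells/well, compounds up to 22.9 uM final. Membrane-potential dye fluorescence (ex 535/em 590) was read; parental cells received 10 uM forskolin + 100 uM RO 20-1724.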

[8] = qHTS Assay for Lipid Storage Modulators (AID 1519; calls by dose curve); settings: Drosophila S3 cells, BODIPY lipid droplet/cell ratio, laser cytometry, cells loaded with oleic acid; for activity change, negative = inhibition: at 57.5 µM (top of the series)
Procedure, shortened: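 Cells seeded at 5,000 per well were treated with compounds over a concentration series and loaded with oleic acid (400 uM, as added). Lipid droplet fluorescence (488 nm excitation, 500-530 nm channel) was read by laser-scanning cytometry and normalized to 20 uM Triacsin C.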

[9] = Primary qHTS for small molecule stabilizers of the endoplasmic reticulum resident proteome: Secreted ER Calcium Modulated Protein (SERCaMP) assay (AID 1508630; active = well fitted inhibition curve with a large enough effect; note: % is set by controls: 0 for no effect and ±100 for the full control effect); settings: SH-SY5Y GLuc-SERCaMP (Gaussia luciferase released on ER calcium loss) secretion, thapsigargin, luminescence; series mostly up to 38.4 µM
Procedure, shortened: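 GLuc-SERCaMP-expressing SH-SY5Y cells, pretreated 16 h with compound, are challenged with thapsigargin to empty ER calcium stores; after 4 h, coelenterazine is added directly to the medium and luminescence is imaged.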

[10] = measured here: cell count channel max response
[11] = measured here: lipid channel max response

Row | Structure (SMILES) | Potency [1] | activity change, negative = inhibition [2] | activity change, negative = inhibition [3] | activity, negative = inhibition [4] | Potency [5] | Potency [6] | Potency [7] | activity change, negative = inhibition [8] | max response [8, 10] [%] | max response [8, 11] [%] | outcome [9]
1 | O=C(c1csnn1)N1CCC2(CC1)CCN(c1cccc(-c3ccccc3)c1)CC2 | > 11.4 µM (inactive) | -21.7% (inactive) | 22.2% (inactive) | -14.3% (inactive) | > 46 µM (inactive) | inactive | inactive | -6.94% (inactive) | 9.03 | 3.45 | inactive
2 | O=C(c1cnccn1)N1CCC[C@@]2(CCN(Cc3ccccc3)C2)C1 | > 11.4 µM (inactive) | 5.08% (inactive) | 6.26% (inactive) | 1.17% (inactive) | > 46 µM (inactive) | inactive | inactive | 1.97% (inactive) | 8.78 | 13.2 | inactive
3 | Cc1noc(C)c1C(=O)N1CCC2(CC1)CCN(c1ncccn1)CC2 | > 11.4 µM (inactive) | 16.2% (inactive) | 5.74% (inactive) | 3.32% (inactive) | > 46 µM (inactive) | inactive | inactive | 5.54% (inactive) | 6.46 | 13.5 | inactive
4 | Cn1cccc1C(=O)N1CCC2(CC1)CN(C(=O)Nc1cccc(C#N)c1)C2 | > 11.4 µM (inactive) | -22.3% (inactive) | -2.19% (inactive) | -3.02% (inactive) | > 46 µM (inactive) | inactive | inactive | 4.61% (inactive) | 11.3 | 18.4 | inactive
5 | COc1ccc(C(=O)N2CCC[C@@]3(CCN(c4ncccn4)C3)C2)cc1 | > 11.4 µM (inactive) | -20.4% (inactive) | 4.77% (inactive) | 1.38% (inactive) | > 46 µM (inactive) | inactive | inactive | 4.06% (inactive) | 3.46 | 12.1 | inactive
6 | CC(=O)N1CCC2(CC1)CN(C(=O)Nc1cccc(C#N)c1)C2 | > 11.4 µM (inactive) | -2.26% (inactive) | 4.7% (inactive) | 11.4% (inactive) | > 46 µM (inactive) | inactive | inactive | 2.51% (inactive) | -2.48 | 1.82 | inactive
7 | N#Cc1ccc(CN2CC[C@@]3(CCCN(C(=O)c4ccncc4)C3)C2)cc1 | > 11.4 µM (inactive) | -10.1% (inactive) | -7.12% (inactive) | 8.24% (inactive) | > 46 µM (inactive) | inactive | inactive | 4.36% (inactive) | 17.6 | 26 | inactive
8 | COc1ccc(NC(=O)N2CC[C@@]3(CCCN(C(=O)c4ccncc4)C3)C2)cc1 | > 11.4 µM (inactive) | -25.1% (inactive) | 16.8% (inactive) | 5.11% (inactive) | > 46 µM (inactive) | inactive | inactive | 2.47% (inactive) | 0.213 | 7.4 | inactive
9 | O=C(c1csnn1)N1CCC[C@@]2(CCN(Cc3cc(C(F)(F)F)cc(C(F)(F)F)c3)C2)C1 | > 11.4 µM (inactive) | -0.847% (inactive) | 2.05% (inactive) | -8.74% (inactive) | > 46 µM (inactive) | inactive | inactive | 5.01% (inactive) | 20.3 | 22.1 | inactive
10 | COC(=O)N1CCC[C@@]2(CCN(c3ccccc3)C2)C1 | > 11.4 µM (inactive) | -10.2% (inactive) | -9.75% (inactive) | 7.98% (inactive) | > 46 µM (inactive) | inactive | inactive | -12.5% (inactive) | 14 | -1.29 | inactive
11 | O=C(Nc1cccc(F)c1)N1CC[C@@]2(CCCN(C(=O)c3csnn3)C2)C1 | > 11.4 µM (inactive) | -13.9% (inactive) | 20.4% (inactive) | -1.73% (inactive) | > 46 µM (inactive) | inactive | inactive | 3.72% (inactive) | 12.5 | 18.5 | inactive
12 | O=C(c1ccco1)N1CCC[C@@]2(CCN(c3ncccn3)C2)C1 | > 11.4 µM (inactive) | -6.68% (inactive) | -7.21% (inactive) | -5.91% (inactive) | > 46 µM (inactive) | inactive | inactive | 3.43% (inactive) | 17.7 | 23.3 | inactive
13 | CC(C)NC(=O)N1CCC2(CC1)CCN(S(=O)(=O)c1ccccc1)CC2 | > 11.4 µM (inactive) | -11.1% (inactive) | 6.99% (inactive) | -1.93% (inactive) | > 46 µM (inactive) | inactive | inactive | 3.73% (inactive) | -0.645 | 4.57 | inactive
